Results published in PubChem BioAssay AID1259416 (Broad Institute, 2018).
Several values for one entry are separate records, joined by “and”; a condition that tells them apart may be missing. Equal entries are not always repeated. The whole screen tested about 69,000 compounds, of which about 2,600 (3.8%) were called active. The sample holds actives, similar compounds and a random draw of the others, so the mix is not that of the screen. Cut-off read from the data, not from the text of the source: active = activity change below about -70% (passing the limit was not always enough); inconclusive = no clear call, values can overlap the other calls.

Experiment: inhibitors of Toxoplasma growth in IFN-γ-primed hosts – cell-based, primary screen (AID 1259416);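 note: host cells are HeLa cells infected with Toxoplasma gondii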
Conditions: Toxoplasma gondii growth in IFN-gamma-treated host cells; stronger effect = lower value; concentration not given here

Row | Compound | activity change, negative = inhibition
1 | c1ccc2ncc(-c3ccncn3)cc2c1 | 1.85% (inactive)
2 | Cc1oc(-c2cccc(Oc3ccccc3)c2)nc1CN1[C@@H]2CC[C@H]1CNC(=O)C2 | -8.53% (inactive)
3 | CN(C)C(=O)[C@@]12CCCN(Cc3cccs3)C[C@@H]1CN(Cc1cnn(C)c1)C2 | -0.124% (inactive)
4 | Cc1cc(-c2ccccc2CN2CCOCC2)ccc1NC(=O)c1cccnc1 | -6.76% (inactive)
5 | COc1ccc(S(=O)(=O)N2CCc3nc(-c4ccccc4)sc3C2)cc1OC | 62% (inactive)
6 | O=C(CC1Nc2c3ccccc3nc(=S)n2C1=O)N1CCN(c2ccc(Cl)cc2)CC1 (stereo unspecified) | -16.2% (inactive)
7 | Cc1ccc(-c2ccccc2[C@H]2[C@@H](C#N)N(c3ncc(-c4ccccc4)s3)[C@@H]2CO)cc1 | -77.5% (active)
8 | CC(C)Oc1cccc(-c2csc(C(N)=O)c2)c1 | 65.6% (inactive)
9 | Clc1cccc(-c2nnc(-c3nc(NC4CCCC4)c4ccccc4n3)o2)c1 | -77.4% (active)
10 | COc1cccc(NC2COC3(CCN(S(=O)(=O)c4cccc(F)c4)CC3)C2)c1 (stereo unspecified) | -1.19% (inactive)
11 | C=CCNC(=O)c1c(O)c2cccnc2n(-c2cccc(F)c2)c1=O | -76.4% (active)
12 | COc1ccc2c3c(n(C)c2c1)[C@H](CO)N(Cc1ccccc1Cl)CC31CN(C(=O)CN(C)C)C1 | -29.5% (inactive)
13 | Cc1ccsc1C(=O)N1CCCC2(C1)Nc1cccnc1NC2=NC1CCCC1 (stereo unspecified) | -22.8% (inactive)
14 | Cc1ccc(C(=O)Nc2ccc(-c3nc(-c4ccc(C)cc4)co3)cc2)cc1 | 42.6% (inactive)
15 | COc1ccc(Br)cc1-c1nc(Cn2nnc(C(=O)Nc3cc(F)ccc3C)c2C)c(C)o1 | 423% (inactive)
16 | C#C[C@]1(O)CC[C@H]2[C@@H]3CCC4=CC(=O)CC[C@@H]4[C@H]3CC[C@@]21CC | -81.4% (active) and -75.5% (active)
17 | CN(Cc1ccn[nH]1)C(=O)c1coc(COc2cccc(F)c2F)n1 | 6.91% (inactive)
18 | CC(C(=O)NCc1ccccc1F)N(c1ccccc1)S(C)(=O)=O (stereo unspecified) | 12.1% (inactive)
19 | COc1ccc(-c2nc(Nc3ccc(C(C)C)cc3)c3ccccc3n2)cc1 | -22% (inactive)
20 | O=C(Cn1ncc2c(N3CCN(c4ccccn4)CC3)ncnc21)Nc1cc(F)ccc1F | -34% (inactive)
21 | CC(C)c1noc(C2CCCN(C(=O)c3cccc4ccnn34)C2)n1 (stereo unspecified) | 88% (inactive)
22 | C#C[C@]1(O)CC[C@H]2[C@@H]3CCC4=CC(=O)CC[C@@H]4C3CC[C@@]21CC (stereo partly specified) | -83.8% (active)
23 | COc1ccc(-c2nc(Cn3nnc(C(=O)Nc4ccccc4C)c3C)c(C)o2)c(OC)c1 | 32.4% (inactive)
24 | C=CC(=O)Nc1ccc2c(c1)CCC(=O)N2CC | -3.01% (inactive)

Row | Compound | activity change, negative = inhibition
25 | O=C(c1cnccn1)N1CCC2(CC(=O)N(c3cccc(F)c3)C2)C1 (stereo unspecified) | -1.06% (inactive)
26 | CCCCCCCCCc1ccc(OCCOCCOCCOCCOCCOCCOCCOCCOCCO)cc1 | -80.7% (active)
27 | Cc1ccc(NC(=O)CC(=O)NCCc2cnc[nH]2)cc1Cl | 5.77% (inactive)
28 | Cc1ccc(-c2nc(Cn3nnc(C(=O)NCc4ccccn4)c3C)c(C)o2)cc1 | -57.8% (inactive)
29 | S=C(NCCCc1cnc[nH]1)NCCCN(Cc1ccc(Cl)c(Cl)c1)c1ccc(Br)cn1 | -78.1% (active)
30 | CCOC1C2CCC1N(S(=O)(=O)c1cccc(C)c1)CCO2 (stereo unspecified) | 16.8% (inactive)
31 | N#C[C@H]1N[C@H](CO)[C@H]1c1ccc(-c2cccc(F)c2)cc1 | 17.8% (inactive)
32 | Cc1noc2nc(C3CCCN(C(=O)CCc4ccccc4)C3)cc(C(F)F)c12 (stereo unspecified) | -93.3% (active)
33 | O=C(CCCn1cnnn1)N1CCc2onc(-c3cccc(F)c3)c2C1 | -6.14% (inactive)
34 | C=Cc1cccc(CN2CCC3(CCCN(C(=O)CCOC)C3)C2)c1 (stereo unspecified) | -2.67% (inactive)
35 | COCCNC(=O)C[C@@H]1CC[C@H]2[C@H](COc3ccc(NS(=O)(=O)c4ccc(Cl)cc4)cc3C(=O)N2C)O1 | -37.6% (inactive)
36 | CNS(=O)(=O)c1ccc([C@@H]2C[C@H](NC(C)=O)C[C@H](CC(C)C)O2)cc1 | -22.6% (inactive)
37 | Cc1cc(C)cc(C(=O)Nc2ccc(-c3nc(Cn4cc(C)cn4)c(C)o3)cc2)c1 | 2.92% (inactive)
38 | COCc1ccc(C(=O)Nc2ccc3nc(C)[nH]c3c2)o1 | -55.3% (inactive)
39 | CC(=O)c1cnc2ccc(-c3cc(Cl)c(O)c(Cl)c3)nc2c1NC1CCC(CN(C)C)CC1 (stereo unspecified) | -75.6% (active)
40 | Cc1ccc2oc(CN(CCCO)Cc3sccc3C)c(C)c2c1 | -33.4% (inactive)
41 | COc1cccc(-c2nc3c(s2)CN(S(=O)(=O)c2cccc(F)c2)CC3)c1 | -87.6% (active)
42 | COC(C)c1nncn1-c1cccc2ccccc12 (stereo unspecified) | -48.2% (inactive)
43 | O=S(=O)(NCc1ccccc1)N1CCCC1c1ccccn1 (stereo unspecified) | -3.86% (inactive)
44 | CCCc1nc(C)c(CNC(=O)C2CCOC2)s1 (stereo unspecified) | -2.34% (inactive)
45 | C[C@H]1CN([C@@H](C)CO)C(=O)CCCn2cc(nn2)CO[C@@H]1CN(C)S(=O)(=O)c1ccc(-n2cccn2)cc1 | -30.5% (inactive)
46 | CC(=O)N1CCCCN2[C@H](CO)[C@H](c3ccc(-c4ccccc4)cc3)[C@@H]2C1 | 12.2% (inactive)
47 | C[C@H](CO)N1C[C@H](C)[C@H](CN(C)Cc2ccncc2)Oc2ccc(NS(=O)(=O)c3ccc(F)cc3)cc2CC1=O | 33.3% (inactive)
48 | O=C(CSc1nc2ccc(N3C(=O)c4ccccc4C3=O)cc2s1)N1CCOCC1 | 1.26% (inactive)

Row | Compound | activity change, negative = inhibition
49 | CC1CCN(c2ncnc3c2cnn3CC(=O)Nc2cc(F)cc(F)c2)CC1 | -68.2% (inactive)
50 | COc1ncccc1CN1CCc2[nH]cnc2C1Cc1ccccc1 (stereo unspecified) | -52.3% (inactive)
51 | O=C(O)c1ccc(NC(=S)NCc2cccs2)cc1 | 33.4% (inactive)
52 | C[C@H]1CN([C@@H](C)CO)C(=O)c2ccccc2-c2ccccc2CO[C@H]1CN(C)C(=O)Nc1ccc(-c2ccccc2)cc1 | -62.1% (inactive)
53 | CCS(=O)(=O)N1CCC2(CC1)Nc1ccc(C)c(C)c1-n1cccc12 | 28% (inactive)
54 | Cn1c(SCc2csc(C3CCCCC3)n2)nc2ccccc2c1=O | -80.1% (active)
55 | COc1ccccc1NC(=O)Cn1ncc2c(N3CCN(c4ccccc4)CC3)ncnc21 | 74% (inactive)
56 | CC(C)NC(=O)COc1cccc(-c2nc(Nc3ccc4[nH]ncc4c3)c3ccccc3n2)c1 | -76.1% (active)
57 | C=CCOCC1c2c(ncn2C(C)C)CCN1C(=O)CC (stereo unspecified) | -6.91% (inactive)
58 | COCC(=O)N1CCC(N(C)Cc2ccccc2)CC1C(=O)O (stereo unspecified) | 3.74% (inactive)
59 | Cc1ccsc1-c1cn(CC2(Cn3ccnc3C)CC2)nn1 | 8.54% (inactive)
60 | CNC[C@@H]1OCCCC[C@H](C)Oc2ccc(NS(=O)(=O)c3ccc(F)cc3)cc2C(=O)N([C@@H](C)CO)C[C@@H]1C | 41.1% (inactive)
61 | COCCn1nnnc1CN(Cc1ccccc1)Cc1cc2ccc(C)c(C)c2[nH]c1=O | -81.4% (active)
62 | C[C@@H]1CCCCO[C@H](CN(C)Cc2ccc3c(c2)OCO3)[C@H](C)CN([C@@H](C)CO)C(=O)c2cc(NS(=O)(=O)c3cn(C)cn3)ccc2O1 | 11.5% (inactive)
63 | CN(C(=O)Nc1ccc(Cl)cc1)n1cnc2ccccc2c1=O | -50.7% (inactive)
64 | CCC(c1ccccn1)N(C)C1CCNCC1 (stereo unspecified) | 16.8% (inactive)
65 | CC1CCN(C(=O)c2cc(=O)n(CC(=O)Nc3ccc(C(C)C)cc3)c3ccccc23)CC1 | -28.9% (inactive)
66 | CC(=O)N1CCC(C(=O)NCc2ccccc2)(N(C(=O)c2ccc(C)cc2)c2ccc(F)c(F)c2)CC1 | -32.1% (inactive)
67 | COc1ccc2c3c(n(C)c2c1)[C@@H](CO)N(C)CC31CN(S(=O)(=O)c2cccs2)C1 | 36% (inactive)
68 | Cc1cc(CNC(=O)c2cccc(C3CCNC3)c2)ccc1F (stereo unspecified) | -1.39% (inactive)
69 | CCOc1cccc(C2c3[nH]c4ccccc4c3CCN2C(=O)c2ccccc2)c1 (stereo unspecified) | -34.3% (inactive)
70 | COc1ccc(OC)c(CNC(=O)Cn2ncc3c(N4CCCC4)ncnc32)c1 | 7.89% (inactive)
71 | COc1ccc(OC)c(NC(=O)N2CCc3nc(-c4ccc(C)cc4)sc3C2)c1 | -112% (active)
